Measured values: PubChem BioAssay
For part of these data: Results with a measured potency or affinity are listed apart. Active and inactive are the calls of the source.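 Rule for the calls, unless noted: active = fitted half-maximal concentration within 10 nM to 100 µM, steepness 0.5 to 2, significant signal drop, low assay interference; inactive = the rest.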

How the values were obtained:
[1] = target: Cell division control protein 42 homolog (Homo sapiens) (UniProt P60953); assay: inhibition of fluorescent GTP binding to constitutively active Cdc42 – biochemical, multiplex bead flow cytometry, Bodipy-FL-GTP, dose response (AID 1333;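 active = fitted half-maximal concentration within the tested dose range, moderate curve steepness, a statistically real signal drop, and little compound fluorescence or tag-binding interference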)
Cell division control protein 42 homolog (Homo sapiens), sequence (P60953 whole entry, looked up): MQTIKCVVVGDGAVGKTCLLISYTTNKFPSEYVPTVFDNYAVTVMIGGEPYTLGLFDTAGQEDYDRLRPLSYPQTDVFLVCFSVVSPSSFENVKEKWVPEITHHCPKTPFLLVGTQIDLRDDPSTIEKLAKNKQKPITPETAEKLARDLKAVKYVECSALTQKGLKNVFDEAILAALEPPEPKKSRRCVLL

[2] = target: Cell division control protein 42 homolog (Homo sapiens) (UniProt P60953); assay: inhibition of fluorescent GTP binding to wildtype Cdc42 – biochemical, multiplex bead flow cytometry, Bodipy-FL-GTP, dose response (AID 1334;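 active = fitted half-maximal concentration within the tested range, moderate curve steepness, significant signal drop, and little compound fluorescence or bead-linkage interference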); conditions: bead-based flow cytometry, Bodipy-FL-GTP binding to GST-Cdc42; at 100 µM (top of the series) unless noted
[3] = target: GTPase HRas (Homo sapiens) (UniProt P01112); assay: Ras wt fluorescent GTP loading blockade – biochemical, wildtype, multiplex bead flow cytometry, dose response (AID 1335); conditions: bead-based flow cytometry, Bodipy-GTP binding to GST-Ras; at 100 µM (top of the series) unless noted
GTPase HRas (Homo sapiens), sequence (P01112 whole entry, looked up): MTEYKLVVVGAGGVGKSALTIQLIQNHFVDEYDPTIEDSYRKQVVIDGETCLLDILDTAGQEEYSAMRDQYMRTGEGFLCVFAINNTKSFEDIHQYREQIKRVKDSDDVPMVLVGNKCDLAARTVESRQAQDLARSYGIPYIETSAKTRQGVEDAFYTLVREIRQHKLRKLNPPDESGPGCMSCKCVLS

[4] = tested on: Ras-related protein Rab-7a (dog), GTP binding; assay: blockers of fluorescent GTP binding to Rab7 – biochemical, wildtype, multiplex bead flow cytometry, dose response (AID 1336; call rule not given here)
[5] = target: Ras-related C3 botulinum toxin substrate 1 (Homo sapiens) (UniProt P63000); assay: inhibition of wildtype Rac1 nucleotide loading – biochemical, multiplex bead flow cytometry, dose response (AID 1340;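 active = dose curve with midpoint inside tested range, moderate steepness, plateau gap beyond fit error, low compound glow and bead-link interference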); conditions: GST-Rac1 beads, Bodipy-FL-GTP binding; at 100 µM (top of the series) unless noted
[6] = target: GTPase HRas (Homo sapiens) (UniProt P01112); assay: blockade of GTP loading onto mutant Ras – biochemical, activated mutant, multiplex bead flow cytometry, dose response (AID 1341;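 active = dose-response curve with midpoint inside the tested range, moderate steepness, significant amplitude and little compound fluorescence or bead-attachment interference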;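 note: GST-tagged constitutively activated Ras mutant immobilized on beads and multiplexed with other GTPases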)

Row | SMILES | outcome [1] | fluorescence, percent of control (lower = inhibition) [2] [%] | GTP binding, percent of control [3] [%] | outcome [4] | GTP binding signal, raw median fluorescence (lower = inhibition) (MCF (arbitrary fluorescence units)) [5] | outcome [6]
1 | COc1ccc(OCCN2C(=O)c3ccccc3C2=O)cc1 | inactive | 35.6 | 81.5 | inactive | 240 | inactive
2 | O=C(CSc1ccc2nnc(-c3ccncc3)n2n1)Nc1nccs1 | inactive | 30.7 | 69.4 | inactive | 174 | inactive
3 | Cc1ccc(Nc2ncccc2C(=O)O)cc1 | inactive | 58.7 | 85.1 | inactive | 31.3 | inactive
4 | CCC/C(O)=C1\C(=O)CC(C)(C)CC1=Nc1ccccc1OC | inactive | 41.5 | 88.8 | inactive | 276 | inactive
5 | O=C(c1nnsc1S(=O)(=O)c1ccc(Cl)cc1)N1CCOCC1 | inactive | 39.7 | 77.4 | inactive | 289 | inactive
6 | Cc1nc2c(ccc3nc(NC(=O)c4ccc(S(=O)(=O)N(C)C)cc4)sc32)s1 | inactive | 79.8 | 151 | inactive | 159 | inactive
7 | Cc1ccc(-n2nc3c(=S)[nH]nc(C)c3c2C)cc1 | inactive | 54.7 | 66.3 | inactive | 201 | inactive
8 | CCOC(=O)N1CCN(/C=C(\C#N)c2nc3ccccc3s2)CC1 | inactive | 80.8 | 92.3 | inactive | 240 | inactive
9 | S=C(NCCc1ccccc1)NC1CC1 | inactive | 36.3 | 79.2 | inactive | 253 | inactive
10 | Cc1ccccc1/C=C1\SC(=S)N(/N=C/c2cc([N+](=O)[O-])ccc2O)C1=O | inactive | 34.1 | 81.2 | inactive | 228 | inactive
11 | CCc1nnc2c(N(C)C)nc3ccccc3n12 | inactive | 34.8 | 76.3 | inactive | 168 | inactive
12 | O=C(O)CC/C(=C\c1ccc(N2CCCC2)c([N+](=O)[O-])c1)c1nc2ccccc2s1 | inactive | 34.4 | 81.8 | inactive | 244 | inactive
13 | Cc1nnc2ccc(-c3cccc(NC(=O)c4ccc(Br)o4)c3)nn12 | inactive | 34.5 | 81.8 | inactive | 206 | inactive
14 | COc1ccc(/C=N/NC(=O)CSc2n[nH]c(=O)[nH]c2=O)cc1 | inactive | 53.1 | 69.6 | inactive | 0 | inactive
15 | CN1CCc2nc3ccc(Cl)cc3c(-c3ccccc3Cl)c2C1 | inactive | 37.3 | 81.8 | inactive | 257 | inactive
16 | NOC(=O)c1cccnc1SCCc1ccccc1 | inactive | 45.9 | 125 | inactive | 63 | inactive
17 | Cc1ccc(OCc2ccc(C(=O)Nc3nc4ccccc4n3Cc3ccccc3)o2)c([N+](=O)[O-])c1 | inactive | 48.5 | 60.3 | inactive | 193 | inactive
18 | Cc1cccc(S(=O)(=O)c2c(N)n(/N=C/c3cccnc3)c3nc4ccccc4nc23)c1 | inactive | 81.3 | 51.7 | inactive | 135 | inactive
19 | N#C/C(=C/c1ccc(-c2ccccc2)o1)c1nc(-c2cccs2)cs1 | inactive | 96.4 | 107 | inactive | 228 | inactive
20 | Cc1ccccc1NC(=O)c1ccc(NC(=O)C2CC(=O)OC23CCCCC3)cc1 (stereo not drawn) | inactive | 32.9 | 76.1 | inactive | 195 | inactive
21 | CCOc1ccc(NC(=S)N=Nc2c(O)[nH]c3ccccc23)cc1 | inactive | 35.5 | 74.3 | inactive | 170 | inactive
22 | COc1cc(/C=C2/SC(=Nc3ccc(O)cc3)NC2=O)cc(OC)c1O | inactive | 39.8 | 84.1 | inactive | 231 | inactive
23 | O=C(N/N=C/c1ccc2nccnc2c1)c1cccc([N+](=O)[O-])c1 | inactive | 42.7 | 86.9 | inactive | 203 | inactive
24 | Cc1ccc(C(C)C)c(OCCSc2nc3ccccc3n2CC(=O)O)c1 | inactive | 56.7 | 86.4 | inactive | 32.1 | inactive
25 | CCN(CC)c1ccc(/C=c2/sc3nnc(-c4ccccc4C)n3c2=O)cc1 | inactive | 120 | 123 | inactive | 236 | inactive
26 | O=C(Nc1sc2c(c1C(=O)O)CCCCC2)c1ccccc1 | inactive | 29.3 | 74.3 | inactive | 201 | inactive
27 | COc1ccc(-c2nn(-c3ccccc3)cc2C(=O)NCCCn2ccnc2)cc1 | inactive | 49.1 | 61.1 | inactive | 202 | inactive
28 | CCOc1ccccc1C1C(C(=O)OC)=C(N)OC2=C1C(=O)CCC2 (stereo not drawn) | inactive | 90 | 149 | inactive | 184 | inactive
